Shown is part of a subset that was picked to be rich in hits.
C diff growth – blocks growth of Clostridium difficile. 0.25% of 86,000 active. growth activity, negative = inhibition, % at 16 µg/mL (by protocol). Clostridium difficile clinical isolate growth, OD600, 24 h; active compounds read low. AID 1259249;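 active = mean growth activity at or below -80% and every replicate also at or below -80%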;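 also: 0% = DMSO wells and -100% = levofloxacin 16 µg/mL wells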
T cruzi growth-1 – T. cruzi proliferation inhibition | T. cruzi beta-gal in NIH3T3, GalScreen luminescence, 90 h | inhibition, % at 8.34 µM | 5.9% of 77,000 active;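 active = mean inhibition above about 93%, with at least 55% of replicates each passing it, limit read from the data, passing the limit was not always enough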
T cruzi growth-2 – Trypanosoma cruzi proliferation inhibition | shares compounds with T cruzi growth-1 | T. cruzi beta-gal in NIH3T3, GalScreen luminescence, 90 h | inhibition, % at 8.35 µM | 72% of 5,600 active | AID 651739;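 active = mean replicate inhibition above about 95% and at least 55% of replicates individually reaching it, limit read from the data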
T cruzi growth-3 – blocks T. cruzi growth in NIH3T3 host cells; shares compounds with T cruzi growth-1; T. cruzi beta-gal in NIH3T3, GalScreen luminescence, 90 h; inhibition, % at 2.09 µM; 21% of 5,600 active;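 active = mean inhibition above about 95%, with at least 55% of replicates also reaching it, limit read from the data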;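 also: plate controls were neutral control median for no effect and positive control median for full effect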
3T3 cytotox – NIH/3T3 (mouse) viability loss; 14% of 5,600 active; NIH/3T3 viability, CellTiter-Glo ATP luminescence, 90 h; AID 651742; cytotoxicity (signal decrease), % at 8.35 µM; shares compounds with T cruzi growth-1;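 active = mean signal decrease across replicates above about 35% based on untreated-well scatter, with enough replicates individually passing, limit read from the data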;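 also: 0% = median of neutral control wells and 100% = median of positive control wells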
3T3 cytotox 2 – NIH/3T3 (mouse) viability loss; NIH/3T3 viability, CellTiter-Glo ATP luminescence, 90 h; inhibition, % at 24.9 µM; shares compounds with T cruzi growth-1; 56% of 5,600 active;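 active = mean loss of cell viability signal at or above a set limit, and enough replicates individually reaching it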;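 also: 0% = median of neutral control wells and 100% = median of positive control wells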
Starred values were filed as active, the others as inactive; ? = inconclusive; . = no result given; + = active, no number.

SMILES	C diff growth	T cruzi growth-1	T cruzi growth-2	T cruzi growth-3	3T3 cytotox	3T3 cytotox 2
Cc1cccc(-c2ccc([C@H]3[C@@H](CO)N4CCCCN(C(=O)c5ccc6c(c5)OCO6)C[C@H]34)cc2)c1	0	120*	98*	105*	44*	107*
O=C(C1CCCC1)N1CCCCN2[C@H](CO)[C@@H](c3ccc(-c4cccc(F)c4)cc3)[C@H]2C1	7	111*	104*	17	-1	104*
O=C(Nc1cccc(F)c1)N1CCCCN2[C@@H](CO)[C@@H](c3ccc(C#CC4CC4)cc3)[C@@H]2C1	18	70	.	.	.	.
C/C=C/c1cnc2c(c1)C(=O)N([C@@H](C)CO)C[C@H](C)[C@@H](CN(C)Cc1ccc(F)cc1)O2	3	37	.	.	.	.
CN1c2ccc(C#Cc3cccnc3)cc2[C@H]2[C@H](CCN2S(=O)(=O)c2ccc(F)cc2)[C@H]1CO	-4	97*	102*	111*	37*	42*
COc1ccc(S(=O)(=O)N(C)C[C@H]2Oc3c(NC(=O)Nc4ccc(F)cc4)cccc3C(=O)N([C@@H](C)CO)C[C@@H]2C)cc1	4	36	.	.	.	.
CC(=O)Oc1ccccc1C(=O)OCO/N=[N+](\[O-])N1CCC[C@H]1C(=O)O	-2	.	.	.	.	.
C[C@H]1CN([C@@H](C)CO)C(=O)Cc2cc(NC(=O)C3CCCCC3)ccc2O[C@@H]1CN(C)Cc1ccc(-c2ccccc2)cc1	35	99*	104*	71	-6	14
C[C@@H]1CN([C@H](C)CO)C(=O)c2cc(NS(=O)(=O)c3ccccc3)ccc2O[C@@H]1CN(C)C(=O)Nc1ccc(F)cc1	-5	55	.	.	.	.
CCC(=O)N1CCCCN2[C@H](CO)[C@@H](c3ccc(/C=C/c4ccccc4)cc3)[C@H]2C1	-1	91	.	.	.	.
CN(C)C(=O)c1cccc(-c2ccc([C@@H]3[C@H]4CN(CCC(F)(F)F)CCCCN4[C@H]3CO)cc2)c1	7	56	.	.	.	.
C[C@@H]1CN([C@@H](C)CO)C(=O)c2cc(NC(=O)C3CCCCC3)ccc2O[C@@H]1CN(C)Cc1ccc(-c2ccccc2)cc1	.	?	104*	83	24	80*
Cc1ccccc1-c1ccc([C@H]2[C@@H](CO)N3CCCCN(C(=O)NC4CCCC4)C[C@@H]23)cc1	-7	106*	108*	93	17	81*
C/C=C/c1ccc([C@@H]2[C@H](CN(C)S(=O)(=O)c3ccccc3)N[C@@H]2CO)cc1	5	108*	47	25	-10	37*
C[C@H](CO)N1C[C@H](C)[C@H](CN(C)Cc2ccc(C(=O)O)cc2)Oc2ccc(NS(C)(=O)=O)cc2C1=O	.	-104	.	.	.	.
CO[C@@H]1CN(C)C(=O)c2cc(NC(=O)c3cc(C)on3)ccc2OC[C@H](C)N(C(=O)C2CC2)C[C@@H]1C	-1	8	.	.	.	.
C[C@@H]1CN([C@H](C)CO)S(=O)(=O)c2ccc(C#CCN(C)C)cc2O[C@H]1CN(C)Cc1cccnc1	1	96*	101*	93	25	42*
COc1cccc(S(=O)(=O)N2CCCCN3[C@H](CO)[C@H](c4ccc(C#CC(C)C)cc4)[C@@H]3C2)c1	-1	88	.	.	.	.
N#C[C@H]1[C@H](c2ccc(C3=CCCCC3)cc2)[C@@H](CO)N1S(=O)(=O)c1ccccc1	4	86	.	.	.	.
COc1ccc(C#Cc2cnc3c(c2)C(=O)N([C@@H](C)CO)C[C@H](C)[C@@H](CN(C)C(=O)c2ccccc2F)O3)cc1	13	113*	98*	47	-25	-5
C[C@H]1CN([C@@H](C)CO)C(=O)c2cc(C#Cc3cccnc3)cnc2O[C@@H]1CN(C)Cc1ccccc1	.	91	.	.	.	.
O=C(C[C@@H]1C[C@H]2c3cc(NC(=O)c4ccc5c(c4)OCO5)ccc3O[C@H]2[C@H](CO)O1)NCc1ccc(Oc2ccccc2)cc1	-12	113*	103*	20	69*	51*
CC(C)NC(=O)N(C)C[C@@H]1Oc2ccc(NC(=O)CCN3CCOCC3)cc2CC(=O)N([C@@H](C)CO)C[C@H]1C	-7	.	.	.	.	.
COc1ccc(NC(=O)N(C)C[C@@H]2OCCCC[C@H](C)Oc3ccc(N(C)C)cc3C(=O)N([C@H](C)CO)C[C@H]2C)cc1	-2	33	.	.	.	.
C[C@H](CO)N1C[C@H](C)[C@@H](CN(C)Cc2ccc(Cl)c(Cl)c2)Oc2ccc(NC(=O)Cc3cn(C)c4ccccc34)cc2C1=O	29	80	.	.	.	.
SMILES	C diff growth	T cruzi growth-1	T cruzi growth-2	T cruzi growth-3	3T3 cytotox	3T3 cytotox 2
CN1c2ccc(-c3ccccc3)cc2[C@H]2[C@H](CCN2C(=O)CC2CC2)[C@H]1CO	7	47	.	.	.	.
C[C@@H]1CCCCO[C@@H](CN(C)C(=O)Nc2cccc3ccccc23)[C@H](C)CN([C@@H](C)CO)C(=O)c2cc(NS(=O)(=O)c3ccc(Cl)cc3)ccc2O1	-5	98*	107*	117*	-25	-17
COc1cccc(/C=C/C=O)c1	-7	.	.	.	.	.
C/C=C/c1ccccc1[C@H]1[C@@H](CO)N(C(=O)Nc2ccccc2F)[C@H]1C#N	16	.	.	.	.	.
CN1[C@@H]2c3ccc(-c4ccc(F)cc4)c(=O)n3C[C@@H]2[C@@H](CO)[C@@H]1C(=O)Nc1ccccc1	-3	+	-21	-34	-27	-5
O=C(C[C@@H]1C[C@H]2c3cc(NC(=O)c4ccc5c(c4)OCO5)ccc3O[C@H]2[C@@H](CO)O1)NCc1ccc(Oc2ccccc2)cc1	-3	120*	75	6	45*	94*
O=C(Nc1ccccc1)N1CCCCN2[C@H](CO)[C@@H](c3ccc(-c4ccccc4)cc3)[C@@H]2C1	21	?	109*	94	-8	104*
CC=Cc1ccc2n(c1=O)C[C@H]1[C@H](CO)[C@@H](C(=O)NCCN3CCCCC3)N(C(C)=O)[C@@H]21 (mixture of isomers)	-1	.	.	.	.	.
CCCNC(=O)N1C[C@H](C)[C@H](OC)CN(C)C(=O)c2cc(NC(=O)CC)ccc2OC[C@@H]1C	.	41	.	.	.	.
CCC(=O)N1[C@H](CO)[C@H]2c3ccccc3N(C(=O)CC(F)(F)F)C[C@H]21	-4	64	.	.	.	.
Cc1cccc(-c2ccc([C@H]3[C@@H](CO)N4CCCCN(S(=O)(=O)c5cccc(C)c5)C[C@@H]34)cc2)c1	8	73	.	.	.	.
O=C(C1CCCC1)N1CCCCN2[C@H](CO)[C@H](c3ccc(-c4cccc(F)c4)cc3)[C@@H]2C1	-6	112*	113*	92	24	66*
C[C@@H]1CCCCO[C@H](CN(C)Cc2ccc(C(F)(F)F)cc2)[C@H](C)CN([C@H](C)CO)C(=O)c2cc(NC(=O)Nc3ccc(C(F)(F)F)cc3)ccc2O1	11	80	.	.	.	.
